Hits are enriched below; roughly 9.2% of the tested compounds scored in any of these assays.
Rab9 prom act – activates the Rab9 promoter | AID 485297 | Potency, µM (top dose mostly 9.22 µM), hits mostly activators | Huh7 Rab9 promoter-luciferase reporter, luminescence, 24 h | 2.8% of 320,000 active; also: nearly all actives have a fitted effect of over 60% in size
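Huh7 cells stably carrying Rab9 promoter–luciferase reporter, plated 1500 cells/well, compound added after 2 h and incubated 24 h at 37 °C; luciferase luminescence then read after 10 min with detection reagent.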
ELG1 repair inh – inhibitors of ELG1-dependent DNA repair in HEK293T cells; 2.3% of 330,000 active; Potency, µM (top dose mostly 46.1 µM), most hits filed as inhibitors; HEK293T ELG1-luciferase reporter, luminescence, 16 h; DNA damage induced by 5-fluorouridine; also: nearly all actives have a fitted effect of over 55% in size
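Cells (2,000 per well) received 5-fluorouridine plus test compound or DMSO and were incubated 16 hr at 37 °C, 5% CO2. Luciferase activity was read by luminescence 30 min after ONE-Glo addition; signal suppression marked inhibition of damage-induced ELG1 function.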
NPC1 promoter act – NPC1 promoter activation | 2.4% of 320,000 active | AID 485313 | Huh7 NPC1 promoter luciferase reporter, 24 h | Potency, µM (highest dose often 9.22 µM), usual class: activators; also: nearly all actives have a fitted effect of over 60% in size
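Huh7 cells stably carrying NPC1 promoter–luciferase, plated in Opti-MEM with 10% FBS for 2 h, were exposed to compound in DMSO for 24 h at 37 °C; luciferase reagent was added for 10 min and luminescence read.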
FLuc counter – firefly luciferase modulation, counter-screen for miR-21 project | P08659 | purified FLuc, Km substrates, luminescence inhibition | Potency, µM (series often up to 57.5 µM), most hits filed as inhibitors | 6.9% of 360,000 active | AID 588342; also: nearly all actives have a fitted effect of over 55% in size
Target sequence (P08659 whole entry, looked up): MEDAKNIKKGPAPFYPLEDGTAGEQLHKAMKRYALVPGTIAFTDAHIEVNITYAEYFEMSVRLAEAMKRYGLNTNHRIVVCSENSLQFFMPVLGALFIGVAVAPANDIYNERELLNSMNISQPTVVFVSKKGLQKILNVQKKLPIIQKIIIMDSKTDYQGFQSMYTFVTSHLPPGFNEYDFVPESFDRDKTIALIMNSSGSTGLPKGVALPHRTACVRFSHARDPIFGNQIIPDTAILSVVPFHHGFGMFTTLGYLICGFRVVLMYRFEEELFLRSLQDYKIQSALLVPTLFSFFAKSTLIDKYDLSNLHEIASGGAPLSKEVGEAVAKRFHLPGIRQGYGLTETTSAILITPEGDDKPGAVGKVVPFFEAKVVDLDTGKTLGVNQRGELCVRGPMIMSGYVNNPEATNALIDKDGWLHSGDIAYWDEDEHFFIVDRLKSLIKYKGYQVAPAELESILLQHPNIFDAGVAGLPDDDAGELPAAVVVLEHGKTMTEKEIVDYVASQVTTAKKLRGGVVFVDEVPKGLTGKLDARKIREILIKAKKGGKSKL
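Biochemical qHTS of compounds, final roughly 60 µM downward over six points, against 10 nM purified firefly luciferase using Km concentrations of substrates (10 uM D-luciferin, 10 uM ATP) in Tris acetate pH 7.5 buffer; luminescence output.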
ELG1 genotoxic – inducers of genotoxicity in HEK293T ELG1-luciferase cells | HEK293T ELG1-luciferase reporter, luminescence, 16 h | Potency, µM (series often up to 46 µM), hits mostly activators | 1.3% of 330,000 active; also: nearly all actives have a fitted effect of over 60% in size
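After overnight (16 hr) compound treatment at 37 °C, ELG1-luciferase HEK293T cells were lysed with ONE-Glo; luminescence quantified 30 min later at room temperature.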
SMN2 splice up – increases expression of the SMN2 splice variant. HEK293 SMN2-luciferase splicing reporter, luminescence, 30-36 h. Potency, µM (series often up to 46.1 µM), usual class: activators. 2.8% of 210,000 active; also: nearly all actives have a fitted effect of over 55% in size
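qHTS luciferase splicing reporter: luminescence rises when SMN2 exon 7 is included in transfected HEK293 cells. Compound exposure lasted 30-36 h at 37C, with 4.5 mM final sodium butyrate as control, followed by a ONE-Glo read.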
Hits are given with their value; i = inactive; ? = inconclusive; nt = no result given; [ ] = dose if it differs, or a comment. Calls follow the shape of the dose curve; as a rule, active = well fitted curve in the direction sought with a large enough effect; inconclusive = small, poorly fitted or top-dose-only effect, or another doubt; inactive = no such curve, though single readings can be large; an effect the other way counts as inactive or inconclusive.

SMILES	Rab9 prom act	ELG1 repair inh	NPC1 promoter act	FLuc counter	ELG1 genotoxic	SMN2 splice up
COc1ccc(/C=N\Nc2ccccn2)c(OC)c1	?	?	?	3.4µM	?	nt
COc1cc(/C=C(/C#N)c2nc3ccccc3c(=O)[nH]2)ccc1O	i	?	i	8.49µM	i	i
CCn1c(SCC(=O)Nc2nc(-c3ccc(C)cc3)cs2)nnc1-c1ccccc1O	i	16.4µM	i	?	i	i
O=C(Nc1ccccc1)c1cc2ccccc2o1	1.6µM	?	2.8µM	1.2µM	?	13µM
Cn1c(CCN2CCN(c3ccccc3)CC2)nc2cc(NC(=O)c3ccco3)ccc21	4.5µM	i	i	i	i	i
CC(C)(C)c1ccc(C(=O)Nc2ccccc2C(=O)NCCN2CCOCC2)cc1	i	?	i	5.36µM	i	nt
CC(C)Oc1ccc(C(=O)NNC(=O)c2ccccc2C(=O)O)cc1	i	i	i	21µM	i	i
Cc1cc(O)c(C(=O)/C=C/c2ccccc2)c(=O)o1	i	i	i	19µM	i	nt
C(=N\Nc1nc2ccccc2[nH]1)/c1ccccn1	?	?	?	0.338µM	i	nt
COc1ccc(-c2nc3ccc(C)cn3c2NCc2ccc3c(c2)OCO3)cc1	?	?	i	13.5µM	i	i
Clc1ccccc1CNc1ncnc2c1c(-c1ccccc1)cn2-c1ccccc1	nt	nt	nt	i	nt	nt
C[C@H]1NC(=O)[C@@]2(C)[C@H](c3ccccc3)[C@H]3COc4ccccc4[C@@H]3N2C1=O	nt	i	nt	nt	i	nt
Cn1c(CS/C(N)=N/N=C/c2ccccc2)c(Br)c(=O)n1-c1ccccc1	i	i	i	15.1µM	i	i
CCc1ccc(OCC(=O)Nc2ncn[nH]2)cc1	4.47µM	?	?	13.5µM	?	?
COc1ccc(C(=O)/C=C/Nc2ccc([N+](=O)[O-])cc2)cc1	?	?	?	i	i	?
COCCCn1c(=O)c2ccccc2n(Cc2ccccc2C)c1=O	i	i	i	i	i	nt
COc1ccc(/C=N/Nc2ccc([N+](=O)[O-])cc2)cc1O	?	?	i	7.6µM	12µM	nt
Cc1cc(C(=O)OCC(=O)NC2CCS(=O)(=O)C2)c2ccccc2n1 (configuration not stated)	i	i	i	i	i	i
NNC(=O)Cn1nc(Cc2ccccc2)n(N)c1=O	i	i	i	i	i	nt
Clc1ccc(-c2nnc(-c3ccccc3)c(-c3ccccc3)n2)cc1	i	i	i	i	i	nt
Cc1cccc(-c2nc(CN3CCCC(C(=O)NCCc4ccc(Cl)cc4)C3)c(C)o2)c1 (configuration not stated)	nt	nt	nt	?	nt	i
Cc1cc(NC(=O)CSc2cn(CCNC(=O)c3ccc(F)cc3)c3ccccc23)no1	i	i	i	17µM	i	i
COc1cccc(CNC(=O)C2CCN(C(=O)N3CCOc4ccc(Cl)cc43)CC2)c1OC	nt	nt	nt	i	nt	nt
Nc1nccc(/C=C/c2c(F)cccc2Cl)n1	?	?	i	23.9µM	?	?
CC1CCCCN1C(=O)c1cc2nc(-c3ccccc3)cc(-c3ccccc3)n2n1 (configuration not stated)	i	16µM	i	i	i	i
SMILES	Rab9 prom act	ELG1 repair inh	NPC1 promoter act	FLuc counter	ELG1 genotoxic	SMN2 splice up
COc1ccc(N2CC(C(=O)NC3CCCCC3)CC2=O)cc1 (configuration not stated)	i	?	i	i	i	nt
O=C(/C=C/Nc1ccc(F)cc1)c1ccc(Oc2ncccn2)cc1	?	?	i	?	i	i
CC(=O)N1CCOc2ccc(S(=O)(=O)Nc3cccc(C)c3)cc21	i	i	i	i	i	nt
COc1ccc(Br)cc1CNC(=O)C1CCCN(S(=O)(=O)N2CC(C)CC(C)C2)C1 (configuration not stated)	i	i	i	i	i	nt
COC(C[C@@H]1O[C@@H]1[C@@H](O)COCc1ccccc1)OC	i	i	i	i	i	nt
CC(C)C(NC(=O)c1ccccc1)C(=O)NC1CCCc2ccccc21 (configuration not stated)	i	i	i	nt	i	nt
Cc1cc(N2CCCCC2)n2ncc(-c3ccc(Cl)cc3)c2n1	2.8µM	?	4µM	2.4µM	2.1µM	i
COc1ccc(-c2noc(CCC(=O)Nc3cc(Cl)c(OC)cc3OC)n2)cc1	i	i	i	8.49µM	?	i
CCOC(=O)c1[nH]c2ccc(OC)cc2c1NC(=O)/C=C/c1ccc2c(c1)OCO2	i	i	i	i	?	?
COc1ccc(-n2ncc3c2CC(C)(C)CC3NC(=O)C2CCN(C(C)=O)CC2)cc1 (configuration not stated)	i	i	i	i	i	nt
COc1ccc(/C=N/NC(=O)c2ccc3c(c2)OCO3)c(C(=O)O)c1OC	i	i	i	i	i	nt
Clc1cc(Cl)cc(Nc2ncn[nH]2)c1	i	i	i	i	i	i
Oc1cccc(/C=N/NC(=S)Nc2cccnc2)c1O	i	i	i	?	?	i
O=C(O)/C=C/C(=O)NCc1csc2ccccc12	i	i	i	i	i	nt
COc1ccc(OCC(=O)N/N=C/c2cccn2-c2cccc(C(=O)O)c2)cc1	i	i	i	13µM	i	nt
CCCOC(=O)CSc1nc(N2CCOCC2)c2c(c1C#N)CC(C)(C)OC2	i	?	i	i	i	nt
CCCCOc1ccc(-c2[nH]ncc2C=O)cc1	i	?	i	?	?	nt
CN1CCN(/C=C2\SC(=S)NC2=O)CC1	i	i	i	i	i	i
CCC(=O)N1c2ccccc2C(N(C(=O)CC)c2ccccc2)CC1C (configuration not stated)	i	?	i	i	23µM	nt
O=C(Nc1ccc(F)c(F)c1)c1ccccc1	?	?	?	?	21µM	nt
CC(C)(C)NC(=O)c1cccc(NC(=O)c2ccc3c(c2)C(=O)N(C(C)(C)C)C3=O)c1	i	?	i	10.7µM	i	nt
CCN(CC)c1ccc(/C=C2\C(=N)N3N=C(CC(=O)N4CCOCC4)SC3=NC2=O)cc1	i	?	i	27µM	i	nt
C=CCn1c(O)c(N=NC(=O)OCC)c2ccccc21	i	i	i	i	i	i
Cc1ccc(NNS(=O)(=O)c2ccc(C)cc2)cc1	i	i	i	21.3µM	i	i
COc1ccc(CCN(C)C2CCCN(C(=O)c3sccc3C)C2)cc1OC (configuration not stated)	i	i	i	i	i	nt
SMILES	Rab9 prom act	ELG1 repair inh	NPC1 promoter act	FLuc counter	ELG1 genotoxic	SMN2 splice up
Cc1ccsc1CN(C)C(=O)c1ccc(Oc2ccccc2)cc1	i	?	i	?	?	nt
Cc1cc(N/N=C/c2cccc(Cl)c2)nc(-n2nc(C)cc2C)n1	i	16µM	i	i	i	nt
Cc1cc(C)n2cc(CSc3nnc(SCc4cn5c(C)cc(C)nc5n4)s3)nc2n1	i	i	i	i	i	i
Cc1csc(NC(=O)c2cc3c(C)nn(Cc4ccccc4Cl)c3s2)n1	i	?	i	10.7µM	i	i
CCCCn1c(N)c(N(CCOC)C(=O)c2cnc(C)cn2)c(=O)[nH]c1=O	i	i	i	i	i	nt
CCN(CC)c1ccc(N=Cc2ccc([N+](=O)[O-])o2)cc1	i	i	i	6.7µM	i	i
CSc1ccc(S(=O)(=O)NCC(=O)OCC(=O)NCc2cccs2)cc1[N+](=O)[O-]	i	i	i	i	i	nt
O=C(Cc1ccc(Cl)cc1)NCC(=O)N1CCN(Cc2ccccc2)CC1	i	?	i	i	i	nt
CCN(CC)CCNC(=O)c1ccc(CS(=O)(=O)c2ccccc2C)o1	i	i	i	i	i	nt

Screening results (PubChem)
